Structures are written as SMILES. Calls of active or inactive are those of the source. How the source made its calls: active means hit-call score of the fitted dose curve at least 0.9, where 1 is the maximum; inactive means score below 0.9.

A word on the AC50: it is the concentration at which the activity in the assay is half-maximal.

The nature of the assay: ATG_SREBP_CIS: Attagene CIS-FACTORIAL HepG2 Assay for human Sterol Regulatory Element Binding (SREBP) (AID 2282962). The settings on record: HepG2 Attagene cis-factorial SREBP reporter, mRNA; actives raise or lower the signal. As for the experimental part:
ATG_CIS is a cell-based, multiplexed-readout assay that uses HepG2, a human liver cell line, with measurements taken at 24 hours after chemical dosing in a 24-well plate.ATG_SREBP_CIS is one of 52 assay component(s) measured or calculated from the ATG_CIS assay. It is designed to make measurements of mRNA induction, a form of inducible reporter, as detected with fluorescence intensity signals by Reverse transcription polymerase chain reaction (RT-PCR) and Capillary electrophoresis technology.Data from the assay component ATG_SREBP_CIS was analyzed into 1 assay endpoint. This assay endpoint, ATG_SREBP_CIS, was analyzed with bidirectional fitting relative to DMSO as the negative control and baseline of activity. Using a type of inducible reporter, measures of mRNA for gain or loss-of-signal activity can be used to understand the reporter gene at the transcription factor-level as they relate to the gene SREBF1. Furthermore, this assay endpoint can be referred to as a primary readout, because this assay has produced multiple assay endpoints where this one serves a reporter gene function. To generalize the intended target to other relatable targets, this assay endpoint is annotated to the dna binding intended target family, where the subfamily is basic helix-loop-helix leucine zipper.
Human liver HepG2 cells are transiently transfected with multiple reporter transcription units (MRTUs) in 6-well plates using FuGene 6 reagent (Roche; 3 ml FuGene/1 mg DNA). The MRTU constructs are regulated by a cis-regulating element (promoter). […] A major difference between the CIS and TRANS system is that in CIS activities of endogenous TFs are measured, whereas the TRANS assay evaluates changes in activities of exogenous, chimeric NR-Gal4 proteins. […] At the end of 24 hour incubation, total RNA was isolated using TriZol reagent (Invitrogen). The isolated RNA is then reverse-transcribed using oligo(dT) primer and Mo-MLV reverse transcriptase (Invitrogen) with DNAse I (Ambion) treatment for 30 min. The one-tenth of the produced cDNA was amplified by PCR using Taq DNA polymerase (Invitrogen) and two reporter sequence-specific primers. The PCR products were fluorescently labeled by primer extension with 6-arboxyfluorescein (6-FAM) 5'-labeled reporter sequence-specific primer (2 min at 95 C, 20 s at 68 C and 10 min at 72 C) and these products were digested with 5U of HpaI (New England Biolabs) for 2h at 37 C. The fragments were purified using Qiaquick PCR columns (Qiagen), analyzed on an ABI 3130xL genetic analyzer (Applied Biosystems) with peak positions identified by using a set of X-rhodamine (ROX)-labeled MapMarker1000 molecular weight standards (BioVentures). The raw capillary electrophoresis data was processed using Attagraph software (Attagene).
For `COCC(=O)N(c1c(C)cccc1C)[C@H](C)C(=O)OC`, the result was inactive.
On the same count and under the same terms, the value for `C#C[C@]1(O)CC[C@H]2[C@@H]3CCC4=CC(=O)CC[C@]4(C)[C@H]3CC[C@@]21C` was “inactive”.
On the same count and under the same terms, the value for `O=NN1CCCCCCC1` was “inactive”; that for `O=C(NC(=O)c1c(F)cccc1F)Nc1cc(Cl)c(F)c(Cl)c1F` was “inactive”; that for `ClCc1ccccc1CCl` was “inactive”.
Same read-out and setting: the value for `O=c1[nH]c(=O)n(Cl)c(=O)n1Cl` was “inactive”; that for `CC1(C)[C@H](C(=O)O[C@H](C#N)c2cccc(Oc3ccccc3)c2)[C@@H]1/C=C(\Cl)C(F)(F)F` was “inactive”.
As to `C=C(C)[C@@H]1CC=C(C=O)CC1`, the compound was classed as inactive.
In the case of `CCOP(=S)(OCC)SCSc1cc(Cl)ccc1Cl`, the outcome was inactive.
Turning to `Clc1cccc(Cl)c1Cl`, the outcome was inactive.
The same measure, in the same setting: the value for `O=[N+]([O-])c1cc([As](=O)(O)O)ccc1O` was “inactive”; that for `CCN(CC)C(=O)C(Cl)=C(C)OP(=O)(OC)OC` was “inactive”.
Regarding `CNC(=O)O/N=C/C(C)(C)S(C)(=O)=O`, the compound was called inactive.
For the compound `Oc1c(Cl)cc(Cl)cc1Cl`, the call was inactive.
Still for that read-out and setting: the value for `C=CC(=O)NC(C)(C)CC(C)=O` was “inactive”; that for `CC(C)(C)c1ccc(CCOc2ncnc3ccccc23)cc1` was “inactive”; that for `C=CCCl` was “inactive”.
On the same count and under the same terms, the value for `CCN(CCO)CCO` was “inactive”; that for `Nc1cccnc1` was “inactive”; that for `CCCCCCCCCCCCc1cccc(S(=O)(=O)O)c1` was “inactive”.
For `O=NN1CCOCC1`, the call was inactive.
As to `O=C(O)C1(c2ccc3c(c2)OC[C@H](Cc2ccc(-c4ccccc4)cc2)[C@H]3O)CCCC1`, the AC50 is 5.92 µM (active).
Take `ClCCN1CCOCC1`: the call was inactive.
Same read-out and setting: the value for `Cc1cc(SCc2sc(-c3ccc(C(F)(F)F)c(F)c3)nc2C)ccc1OCC(=O)O` was “inactive”; that for `CCNc1nc(NCC)nc(SC)n1` was “inactive”.
With `CC(C)(C#N)N=NC(C)(C)C#N`, the call was inactive.
The same measure, in the same setting: the value for `O=NN1CCCCCC1` was “inactive”; that for `N#Cc1ccncc1` was “inactive”.
Regarding `O=C(O)c1cc(I)cc(I)c1I`, the outcome was inactive.
With `CCOP(=S)(OCC)Oc1ccc(Cl)cc1Cl`, the compound was called inactive.
On to `CCCCN(CCCC)C(=S)[S-].CCCCN(CCCC)C(=S)[S-].[Ni+2]`, for which the compound was called inactive.
Turning to `[Cl][Sn]([c]1ccccc1)([c]1ccccc1)[c]1ccccc1`, the compound was called inactive.
Take `C#CCOC(=O)/C=C(C)/C=C/CC(C)CCCC(C)C` (stereo not given): the outcome was inactive.
As for `C[C@H]1C(=O)O[C@@H]2CCN3CC=C(COC(=O)[C@](C)(O)[C@]1(C)O)[C@H]23`, the compound was called inactive.
Consider `CCC(C)(C#N)N=NC(C)(C#N)CC` (stereo not given), for which the outcome was inactive.
Same read-out and setting: the value for `c1ccc2c(c1)Oc1ccccc1O2` was “inactive”.
Turning to `CCCCCCCCCCCCN(C)C`, the AC50 is 49 µM (active).
On to `CCCCC(CC)COC(=O)Cl` (stereo not given), for which the compound was called inactive.
`COP(=S)(OC)Oc1cc(Cl)c(I)cc1Cl`: the half-maximal activity concentration (AC50) is 37.3 µM (active).
Take `O=C1C=CC(=O)c2ccccc21`: the compound was called inactive.

Values taken from PubChem BioAssay (EPA / NIEHS).
